According to PubChem BioAssay AID1159580 (chemical genetic matrix, 2015):
Where “and” joins values, the source holds several entries; their conditions need not be identical. Identical values can stand only once. Among all 5,500 compounds or so, about 2,000 (36%) were called active. Not shown: some 18% with an inconclusive outcome. No stated cut-off is given here; in the data, active means normalized growth mostly below about 0.91 (no sharp cut-off); inconclusive means no clear call, values can overlap the other calls; inactive means mostly above about 0.92. This is one part of the list.

Experiment: chemical genetic growth profiling, strain panel (AID 1159580);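 further: tested at 20 µM; growth read once vehicle control cultures reached saturation at 30 °C; 1 = growth at the plate median or of vehicle wells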
Conditions: S. cerevisiae deletion strains, growth OD

Measured: normalized growth

O=c1[nH]c2cc(Cl)c(Cl)cc2[nH]c1=O
inactive: locus YAL013W, strain DEP1, stronger effect = lower value 1 and 0.993 | locus YAL021C, strain ccr4, stronger effect = lower value 1.03 | locus YAL026C, strain drs2, stronger effect = lower value 0.993 | locus YAL030W, strain snc1, stronger effect = lower value 0.989 | locus YAL040C, strain CLN3, stronger effect = lower value 1.11 | locus YBL061C, strain skt5, stronger effect = lower value 0.982 | locus YBR009C, strain hhf1, stronger effect = lower value 0.988 | locus YBR021W, strain FUR4, stronger effect = lower value 1 | locus YBR023C, strain chs3, stronger effect = lower value 1 | locus YBR171W, strain sec66, stronger effect = lower value 0.98 | locus YBR229C, strain ROT2, stronger effect = lower value 1.01 | locus YBR231C, strain swc5, stronger effect = lower value 0.979 | locus YBR279W, strain paf1, stronger effect = lower value 0.985 | locus YCL011C, strain gbp2, stronger effect = lower value 0.984 | locus YCL016C, strain dcc1, stronger effect = lower value 0.997 | locus YCL029C, strain bik1, stronger effect = lower value 1.04 | locus YCL061C, strain MRC1 (second series), stronger effect = lower value 1.01 | locus YCL069W, strain vba3, stronger effect = lower value 0.999 | locus YCR088W, strain abp1, stronger effect = lower value 0.997 | locus YDL005C, strain med2, stronger effect = lower value 0.982 | locus YDL035C, strain GPR1, stronger effect = lower value 1.01 | locus YDL040C, strain nat1, stronger effect = lower value 0.994 | locus YDL074C, strain BRE1, stronger effect = lower value 1.03 | locus YDL101C, strain DUN1, stronger effect = lower value 1.02 | locus YDL134C, strain PPH21, stronger effect = lower value 1.01 | locus YDL185W, strain tfp1, stronger effect = lower value 1.02 | locus YDL192W, strain arf1, stronger effect = lower value 1.02 | locus YDR001C, strain nth1, stronger effect = lower value 1 | locus YDR069C, strain doa4, stronger effect = lower value 0.969 | locus YDR101C, strain arx1, stronger effect = lower value 1.03 | locus YDR137W, strain rgp1, stronger effect = lower value 0.994 | locus YDR150W, strain NUM1, stronger effect = lower value 1.01 | locus YDR159W, strain sac3, stronger effect = lower value 0.901 | locus YDR162C, strain NBP2, stronger effect = lower value 1.01 | locus YDR195W, strain ref2 1 | locus YDR297W, strain sur2, stronger effect = lower value 0.99 | locus YDR318W, strain mcm21, stronger effect = lower value 1.02 | locus YDR334W, strain swr1, stronger effect = lower value 0.994 | locus YDR335W, strain msn5, stronger effect = lower value 1 | locus YDR363W, strain ESC2, stronger effect = lower value 0.968 | locus YDR388W, stronger effect = lower value 1.02 | locus YDR392W, strain spt3, stronger effect = lower value 0.92 | locus YDR502C, strain sam2, stronger effect = lower value 1.03 | locus YEL003W, strain gim4, stronger effect = lower value 0.993 | locus YEL037C, strain rad23, stronger effect = lower value 1 | locus YEL061C, strain CIN8 (second series), stronger effect = lower value 1.01 | locus YEL061C, strain CIN8, stronger effect = lower value 1.01 | locus YER002W, strain NOP16, stronger effect = lower value 0.997 | locus YER015W, strain faa2, stronger effect = lower value 0.995 | locus YER016W, strain bim1, stronger effect = lower value 0.992 | locus YER110C, stronger effect = lower value 1.04 | locus YER111C, strain swi4, stronger effect = lower value 0.991 | locus YER155C, strain BEM2 (second series), stronger effect = lower value 0.967 | locus YER155C, strain BEM2, stronger effect = lower value 1 | locus YER167W, strain BCK2, stronger effect = lower value 1.02 | locus YFR010W, strain ubp6, stronger effect = lower value 0.985 | locus YGL078C, strain dbp3, stronger effect = lower value 1.03 | locus YGL086W, strain mad1, stronger effect = lower value 1.01 | locus YGL167C, strain pmr1, stronger effect = lower value 0.999 | locus YGL173C, strain kem1, stronger effect = lower value 0.984 | locus YGL227W, strain vid30, stronger effect = lower value 0.986 | locus YGL240W, strain doc1, stronger effect = lower value 0.966 | locus YGL248W, strain PDE1, stronger effect = lower value 1.01 | locus YGL253W, strain hxk2, stronger effect = lower value 0.975 | locus YGR078C, strain PAC10, stronger effect = lower value 1.02 and 1.04 | locus YGR135W, strain pre9, stronger effect = lower value 1.02 | locus YGR229C, strain SMI1, stronger effect = lower value 1.01 | locus YGR252W, strain gcn5, stronger effect = lower value 1.01 | locus YHR013C, strain ard1, stronger effect = lower value 0.988 | locus YHR027C, strain rpn1, stronger effect = lower value 0.986 | locus YHR030C, strain SLT2, stronger effect = lower value 1.01 | locus YHR079C, strain IRE1 (second series), stronger effect = lower value 1.02 | locus YHR094C, strain hxt1, stronger effect = lower value 1.01 | locus YHR129C, strain ARP1, stronger effect = lower value 1.01 | locus YHR142W, strain chs7, stronger effect = lower value 1.01 | locus YHR200W, strain rpn10, stronger effect = lower value 1.02 | locus YIL066C, strain RNR3, stronger effect = lower value 1.01 | locus YIL073C, strain SPO22, stronger effect = lower value 1.1 | locus YIL125W, strain kgd1, stronger effect = lower value 1.02 | locus YIR030C, strain dcg1, stronger effect = lower value 1.04 | locus YJL092W, strain hpr5, stronger effect = lower value 0.997 | locus YJL095W, strain BCK1 (second series), stronger effect = lower value 1.02 | locus YJL095W, strain BCK1, stronger effect = lower value 1.02 | locus YJL115W, strain asf1, stronger effect = lower value 1 | locus YJL129C, strain trk1, stronger effect = lower value 0.95 | locus YJL134W, strain LCB3, stronger effect = lower value 1.01 | locus YJL154C, strain vps35, stronger effect = lower value 0.999 | locus YJL164C, strain tpk1, stronger effect = lower value 0.998 | locus YJL166W, strain qcr8, stronger effect = lower value 0.989 | locus YJL168C, strain set2, stronger effect = lower value 1.02 | locus YJL187C, strain SWE1 (second series), stronger effect = lower value 1.01 | locus YJR043C, strain POL32, stronger effect = lower value 1.01
